Experimental data taken from PubChem BioAssay (EPA / NIEHS).
Records with an inconclusive call do not appear. Activity calls are given as the source filed them. How the source made its calls: active means hit-call score of the fitted dose curve at least 0.9, where 1 is the maximum; inconclusive means response in the unintended direction; inactive means score below 0.9.

molecular target: Norway rat Vesicular Monoamine Transporter (VMAT2), neurotransmitter transporter, Slc18a2 (gene 25549) (UniProt Q01827); assay: NVS_TR_rVMAT2: NovaScreen (NVS) Transporter Assay for Norway rat Vesicular Monoamine Transporter (VMAT2), neurotransmitter transporter (AID 2283376);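 further: actives lower the bound radioligand signal below the DMSO level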
Protocol: NVS_TR_rVMAT2 is a biochemical, single-readout assay that uses extracted gene-proteins from Rat forebrain in a tissue-based cell-free assay. Measurements were taken 1 hour after chemical dosing in a 96-well plate.NVS_TR_rVMAT2 is one of one assay component(s) measured or calculated from the NVS_TR_rVMAT2 assay. It is designed to make measurements of radioligand binding, a form of binding reporter, as detected with scintillation counting signals by Filter-based radiodetection technology.Data from the assay component NVS_TR_rVMAT2 was analyzed into 1 assay endpoint. This assay endpoint, NVS_TR_rVMAT2, was analyzed in the positive analysis fitting direction relative to DMSO as the negative control and baseline of activity. Using a type of binding reporter, loss-of-signal activity can be used to understand changes in the binding as they relate to the gene Slc18a2. Furthermore, this assay endpoint can be referred to as a primary readout, because the performed assay has only produced 1 assay endpoint. To generalize the intended target to other relatable targets, this assay endpoint is annotated to the transporter intended target family, where the subfamily is vesicular transporter.
Binding assays used specific radioligands (tritiated, iodinated) with non-radioactive competitive displacement ligands in agonist or antagonist protocols (as indicated) and various reference compounds and inhibitors to titrate specific binding to receptors and transporters. Most enzyme assays (CYPs, kinases, phosphatases, proteases, HDACs) used recombinant protein and specific substrates (fluorescence mostly, some colorimetric and radioactive) and inhibitors, followed by a biochemical separation of substrate and product. All assays for the biochemical HTS were initially run in duplicate at a single concentration (10 uM for CYP450 assays and 25 uM for all others). […] Each assay was run with positive and negative controls, and concurrent controls on every plate. The follow-up (secondary) screen tested active chemical-pairs in concentration series, as well as a few additional assays not tested in the primary screen, some selected negative inactives, and several cases re-run in the concentration series for confirmatory purposes.

Norway rat Vesicular Monoamine Transporter (VMAT2), neurotransmitter transporter, Slc18a2 (gene 25549), sequence (Q01827 whole entry, looked up): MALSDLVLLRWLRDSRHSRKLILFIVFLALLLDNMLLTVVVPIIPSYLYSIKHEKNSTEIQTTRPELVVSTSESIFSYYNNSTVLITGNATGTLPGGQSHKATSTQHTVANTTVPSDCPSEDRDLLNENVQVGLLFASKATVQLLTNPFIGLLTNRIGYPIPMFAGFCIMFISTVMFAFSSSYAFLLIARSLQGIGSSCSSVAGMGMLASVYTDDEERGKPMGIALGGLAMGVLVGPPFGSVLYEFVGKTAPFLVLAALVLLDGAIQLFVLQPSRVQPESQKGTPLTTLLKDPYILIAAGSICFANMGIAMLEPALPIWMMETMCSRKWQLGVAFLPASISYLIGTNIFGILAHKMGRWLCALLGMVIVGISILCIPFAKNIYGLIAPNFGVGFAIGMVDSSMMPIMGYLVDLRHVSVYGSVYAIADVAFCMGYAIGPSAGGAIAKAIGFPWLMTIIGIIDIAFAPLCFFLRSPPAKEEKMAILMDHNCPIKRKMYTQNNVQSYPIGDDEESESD

| SMILES | outcome | AC50 |
| --- | --- | --- |
| CC1CC(=O)O1 (stereo not given) | inactive | – |
| O=C(O)COc1cc(Cl)c(Cl)cc1Cl | inactive | – |
| O=C(N[C@H]1CN2CCC1CC2)c1ccc2c(c1)OCCO2 | inactive | – |
| Oc1cc(Cl)c(Cl)cc1Cl | inactive | – |
| [Cl][Sn]([c]1ccccc1)([c]1ccccc1)[c]1ccccc1 | inactive | – |
| Oc1cccc(-c2ccccc2)c1 | inactive | – |
| CCCCCCCCCCCCOS(=O)(=O)O | inactive | – |
| CCOP(=O)(OCC)OC(=CCl)c1ccc(Cl)cc1Cl | – | 10.9 µM (active) |
| CCCCCCCCCCCCN(C)C | inactive | – |
| N#Cc1cccnc1 | inactive | – |
